Compounds with a hit are over-represented: about 21% of the library has one in this group of screens.
SARS PLP yeast: inhibitors of SARS-CoV papain-like protease in yeast; 0.19% of 330,000 active; Potency, µM (highest dose often 32.9 µM), for the others: at the highest dose activity, positive = growth rescue, actives largely listed as activators; S. cerevisiae expressing SARS-CoV PLpro, growth rescue; calls by dose curve; note: potency is the fitted concentration of half-maximal effect; 0% is about no effect; nearly all actives have a fitted effect of over 55% in size
Shiga toxin inh: blocks Shiga toxin action in Vero cells. inhibition, % at 38.7 µM. AID 2315. 9.2% of 290,000 active. Vero cells, Shiga toxin protein synthesis inhibition reporter; in the data active = inhibition mostly above about 28%, no sharp cut-off; inactive = mostly below about 43%; note: 0% is about no effect
Pf growth 48h: P. falciparum growth inhibition at 48 hours (one generation); 5.9% of 310,000 active; P. falciparum luciferase growth in erythrocytes, 48 h; Potency, µM (highest dose often 28.7 µM), without a hit: top-dose activity change, negative = inhibition, hits mostly inhibitors; note: potency is the fitted concentration of half-maximal effect; % is set by controls: 0 for no effect and ±100 for the full control effect
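Firefly luciferase activity from engineered P. falciparum reports growth; inhibitors lower the luminescent signal. Cultures contained 2% hematocrit erythrocytes at 0.1% final parasitemia.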
Pf growth 96h: P. falciparum growth inhibition at 96 hour, primary screen for plastid delayed-death inhibitors; P. falciparum luciferase reporter growth, 96 h; Potency, µM (top dose mostly 28.7 µM), for the others: at the highest dose activity change, negative = inhibition, usual class: inhibitors; 6.9% of 320,000 active; note: potency is the fitted concentration of half-maximal effect; % is set by controls: 0 for no effect and ±100 for the full control effect
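Readout is luminescence from an integrated firefly luciferase in P. falciparum. Red cells, 2% hematocrit and 0.05% parasitemia final, were cultured with compound through two parasite generations (96 hours) at 37 C, 5% CO2.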
CHX counter: counter-screen hit for Shiga toxin inhibitors, cycloheximide. cell reporter, cycloheximide protein synthesis inhibition counterscreen. max response, %. 12% of 300,000 active; in the data active = max response mostly above about 13%, no sharp cut-off; inactive = mostly below about 14%; note: read at 38.3 µM for the half of the compounds with a filed dose; 0% is about no effect
NS1 function inh: influenza NS1 inhibition; AID 2326; 0.4% of 270,000 active; Potency, µM (series often up to 46.1 µM), for inactives: at the highest dose activity, positive = more growth; calls by dose curve; note: potency is the fitted concentration of half-maximal effect; actives are rising curves; nearly all actives have a fitted effect of over 50% in size
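In this qHTS, NS1 from influenza A is expressed in budding yeast, where it slows growth. Cells are switched from glucose to 2% galactose medium (pH 6.0, -URA), treated with compound, and growth recovery is read at OD600.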
The depositor's hits bear a star; ? = inconclusive; . = no result given; [ ] = another dose, or the depositor's remark. Unless noted, calls come from the whole dose curve; as a rule, active = well fitted inhibition curve with a large enough effect; inconclusive = small, poorly fitted or top-dose-only effect, or another doubt; inactive = no such curve, though single readings can be large or run the other way.

SMILES	SARS PLP yeast	Shiga toxin inh	Pf growth 48h	Pf growth 96h	CHX counter	NS1 function inh
Nc1nc(-c2ccccc2)[nH]c(=O)c1N	4%	30*	17%	-21%	26*	21%
Cc1cccc(NC(=S)NC(=O)c2ccco2)n1	6%	35	32%	6%	16*	-7%
O=C(CN1CCSc2ccccc21)NCCCc1ccccc1	0%	86*	85%	?	37*	.
O=C(CN1C(=O)NC2(CCCCC2)C1=O)NC1CCCc2ccccc21 (configuration not stated)	3%	-12	10%	?	-5	-4%
COc1ccc(C(=O)NCc2cccs2)cc1S(=O)(=O)N1CCOCC1	0%	-5	?	4.1µM*	6	.
Cc1ccc(Nc2c(-c3ccc(C)o3)nc3cnccn23)cc1	-1%	-13	.	0.74µM*	-1	-13%
CCOc1ccc(N2CCc3c(C)nc(SC)nc32)cc1	-2%	-15	-66%	?	-1	.
CC(C)C(=O)Nc1ccc(C(=O)c2ccccc2)cc1	-11%	57*	201%	191%	50*	?
CCC1CN(C(=O)N2CCC(C(=O)NCc3cccc(F)c3)CC2)c2ccccc2O1 (configuration not stated)	2%	-6	?	9.3µM*	-10	-6%
O=C(CN1CCSC1=NCc1ccccc1)c1ccc(Cl)cc1	4%	13	-24%	?	3	?
O=S(=O)(c1ccccc1)N(CC(O)COc1ccccc1)c1ccccc1 (configuration not stated)	0%	-5	-15%	-1%	-3	-5%
CNc1c(NS(=O)(=O)c2ccc(OC)c(Cl)c2)c(=O)oc2ccccc12	5%	15	-8%	60%	9	-6%
Cc1ccccc1CS(=O)(=O)Cc1ccc(C(=O)NC2CCCC2)o1	-1%	-2	18%	?	-2	-11%
Cn1ncc(Br)c1C(=O)Nc1ccc(Cl)cn1	2%	-4	26%	25%	2	-1%
CC12CCC(C(=O)NC(c3ccccc3)c3ccccc3)(OC1=O)C2(C)C (configuration not stated)	4%	-8	.	13µM*	-2	-2%
COc1cccc(CNC(=S)Nc2cc(OC)ccc2OC)c1	0%	7	3%	14%	1	-8%
COc1cccc2cc(C(N)=O)/c(=N/NC(=O)COc3ccc(Cl)cc3)oc12	16%	-4	10%	4%	-4	5%
CCC1CN(C(=O)N2CCC(C(=O)NCc3ccc(F)cc3)CC2)c2ccccc2O1 (configuration not stated)	-2%	-1	?	?	-8	-3%
COCCn1nnnc1C(c1cc2cc(OC)ccc2[nH]c1=O)N1CCC(Cc2ccccc2)CC1 (configuration not stated)	-2%	14	12µM*	-5%	1	-46%
COc1ccc(/C=N/NC(=O)CCc2nc3ccccc3[nH]2)cc1	5%	21	15%	-12%	-2	-5%
O=C(O)C1Nc2c(C(=O)N3CCOCC3)cccc2C2C=CCC12 (configuration not stated)	2%	-11	-10%	0%	-6	5%
COc1ccccc1N1CCN(c2nc3ccccc3nc2C(C#N)C(=O)OC(C)C)CC1 (configuration not stated)	-1%	-2	1.9µM*	2.1µM*	-1	-45%
Cn1c(=O)[nH]c(=O)c2c1nc(N1CCN(Cc3ccccc3)CC1)n2CCCc1ccccc1	0%	1	5.2µM*	.	1	-18%
Cc1cccc2sc(NNC(=O)c3ccc(S(=O)(=O)N4CCCC(C)C4)cc3)nc12 (configuration not stated)	8.9µM*	16	31%	39%	3	-12%
O=C(CN1CCN(c2ccc(O)cc2)CC1)NC(=O)NCc1ccco1	-12%	-9	-16%	?	-2	15%
SMILES	SARS PLP yeast	Shiga toxin inh	Pf growth 48h	Pf growth 96h	CHX counter	NS1 function inh
Cc1cnc(C(=O)OC(C)C(=O)Nc2ccccc2-c2ccccc2)cn1 (configuration not stated)	?	.	0%	21%	.	.
C1=CC2CC1CC2CN1CCN(Cc2ccccc2)CC1 (configuration not stated)	-6%	0	.	-14%	1	-6%
O=S(=O)(N/N=C/c1cn(Cc2ccccc2)c2ccccc12)c1ccccc1	-4%	51*	10%	2%	15	2%
COc1ccc(/C=C2\Sc3ccc(C(=O)N4CCOCC4)cc3N(C)C2=O)cc1	23%	35	-18%	?	8	10%
COc1ccc2c(c1[N+](=O)[O-])CCC/C2=N/OC(=O)c1cccc2ccccc12	3%	5	0%	.	2	-3%
CCSc1nnc(NC(=O)C(C)(C)C)s1	-4%	69*	59%	.	29*	-2%
CCOC(=O)c1cccc(NC(=O)c2cc3sccc3n2C)c1	-7%	46*	116%	.	39*	2%
COc1cccc(OC)c1C(=O)N1CCN(C(=O)c2ccc(-c3ccccc3)cc2)CC1	6%	-4	?	?	5	2%
O=C(NCc1cccs1)c1cc(-c2ccccc2)on1	-1%	118*	95%	7%	30*	3%
Cc1ccc(NC(=O)CN2C(=O)N/C(=C/c3ccc4c(c3)OCCO4)C2=O)cc1	2%	-4	24%	13%	-2	13%
COc1cccc(C(=O)Nc2nnc(-c3cccs3)s2)c1	-5%	89*	.	?	24*	-11%
Cc1c(O)ccc2cc(S(=O)(=O)c3ccccc3)c(=O)oc12	-1%	-1	7%[0.00184 µM]	12µM*	0	1%
C=CCS/C(N)=N\N=C\c1cc(Br)cc([N+](=O)[O-])c1O	-1%	15	51%	61%	9	-1%
COc1ccc(Cn2c(=O)[nH]c3cc(C(=O)N4CCN(c5ccc(C(C)=O)cc5)CC4)ccc3c2=O)cc1	5%	-8	-20%	12µM*	-1	13%
NNc1ccc(Cl)c(C(=O)O)c1	1%	96*	154%	165%	36*	7%
O=[N+]([O-])c1cccc(/C=C/c2ccncc2)c1	-6%	37	-20%	10%	22*	-6%
Cc1c(C(=O)NC(C)C)sc2ncn(CC(=O)N3CCC(C)CC3)c(=O)c12	-4%	-12	8%	.	-3	-4%
CC(=O)c1ccc(N2CCN(C(=O)CCCn3c(=S)[nH]c4cc5c(cc4c3=O)OCO5)CC2)cc1	-7%	-6	12µM*	22%	-3	?
O=[N+]([O-])c1ccc(N2CCN(c3ccccc3F)CC2)nc1	0%	4	-11%	82%	1	8%
CCOc1ccccc1N(CC(=O)Nc1ccc2c(c1)OCO2)S(C)(=O)=O	6%	-1	4%	-3%	-4	3%
Oc1csc(Cc2nc(-c3ccc4ccccc4c3)cs2)n1	-22%	59*	82%	160%	38*	-3%
CCC(=O)Nc1ccc2oc(-c3cccnc3)nc2c1	-1%	48*	25%	108%	35*	-6%
O=C(Nc1ccc(F)cc1F)N1CCC(c2nc3ccccc3o2)CC1	0%	9	12%	110%	-4	.
COC(=O)CNC(c1ccccc1)c1cc(Br)ccc1NS(=O)(=O)c1ccccc1 (configuration not stated)	-21%	-11	15µM*	4%	0	26%
Cc1ccc(Cn2cccc2/C=N/NC(=S)Nc2ccc(C)cc2)cc1	23%	9	?	-29%	9	-22%
CC1(C)CC(=O)c2c(nc(SCC(=O)Nc3nsc(-c4ccccc4)n3)c(C#N)c2-c2ccccc2)C1	3%	15	?	15µM*	2	?
